p53 mut binder: binders of human mutant p53, primary screen, biochemical, small molecule microarray, anti-GST fluorescence. mutant tumor protein p53 (GST-tagged), Homo sapiens. small molecule microarray binding. calls only. 17,000 tested, 0.4% active. AID 624136, 2012;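 active = compounds whose four printed spots each glow above background more than chance allows, each with a p-value under 7%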
NFkB SMM: binders of NF-kB p50 subunit, primary screen, biochemical, small molecule microarray, anti-His fluorescence. AID 624139, 2012. 17,000 tested, 1.3% active. calls only. Nuclear factor NF-kappa-B p105 subunit (Homo sapiens), P19838. anti-His fluorescence binding;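 active = spot fluorescence over background significantly raised, with a chance value under 7% in all four replicate spots of the compound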;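 note: probe protein is his-tagged human p50 processed subunit at 1 µg/ml; raw spot fluorescence signals with no normalization applied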
STAT3 SMM: STAT3 binders, primary screen, biochemical, small molecule microarray, single point, set 2. calls only. Signal transducer and activator of transcription 3 (Homo sapiens), P40763. 17,000 tested, 0.2% active. His-STAT3 binding, anti-His fluorescence;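 active = compounds whose four printed spots each show fluorescence over background unusually high for their array block, chance value under 7%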
p53 PUMA act: mutant p53 pathway re-activators, primary screen, cell-based, SW480, luciferase, single point, HTS. SW480 PUMA-promoter luciferase, p53 mutant reactivation. activation, % at 9.98 µM. 28,000 tested, 1.5% active; in the data active = activation above about 52%
c-Myc SMM: binders of human c-Myc, primary screen, biochemical, small molecule microarray, anti-His fluorescence. calls only. 17,000 tested, 1.5% active. His-c-Myc binding. AID 624141, 2012;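 active = spot fluorescence over background with P-value below 7% in all four replicate spots, showing protein binding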;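 note: score is binary with 100 for all four spots passing and 0 otherwise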
Target sequence (P01106 whole entry, looked up): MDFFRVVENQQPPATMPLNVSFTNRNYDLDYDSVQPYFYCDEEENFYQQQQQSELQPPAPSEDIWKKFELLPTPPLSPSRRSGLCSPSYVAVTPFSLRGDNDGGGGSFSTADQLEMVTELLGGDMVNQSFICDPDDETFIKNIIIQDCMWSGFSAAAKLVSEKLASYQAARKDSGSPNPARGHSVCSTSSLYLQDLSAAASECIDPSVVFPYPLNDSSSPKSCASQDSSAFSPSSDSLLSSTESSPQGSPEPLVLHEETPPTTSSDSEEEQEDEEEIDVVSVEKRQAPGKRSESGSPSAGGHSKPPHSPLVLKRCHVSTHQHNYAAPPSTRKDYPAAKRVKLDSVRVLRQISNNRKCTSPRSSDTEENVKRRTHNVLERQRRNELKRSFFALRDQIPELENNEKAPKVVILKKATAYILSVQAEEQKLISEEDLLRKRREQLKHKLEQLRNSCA
* hit, by the source's call; i = inactive; / = not tested or not shown; + = active, no number. In the library only some 2.6% were active in any assay of this set; here they are far more common.

SMILES	p53 mut binder	NFkB SMM	STAT3 SMM	p53 PUMA act	c-Myc SMM
C[C@H]1CCCCO[C@@H](CN(C)Cc2ccccc2)[C@@H](C)CN([C@@H](C)CO)C(=O)c2cc(NC(=O)Nc3ccc4c(c3)OCO4)ccc2O1	i	i	i	-29	i
CC1CCc2c(sc3ncnc(SCCO)c23)C1 (configuration not stated)	i	i	i	18	i
Cn1c(CN2CCOCC2)nnc1SCC(=O)Nc1ccccc1Br	i	i	i	4	i
C[C@@H]1CN([C@@H](C)CO)C(=O)c2cc(N(C)C)ccc2O[C@@H](C)CCCCO[C@H]1CN(C)C(=O)Nc1cccc2ccccc12	i	i	i	-19	+
O=C(N[C@@H](Cc1ccccc1)Cn1cc(CN2C(=O)COC[C@H]2c2ccccc2)nn1)c1ccccc1	+	i	i	/	i
COc1ccc(-c2noc(CC(=O)O)c2-c2ccc(OC)cc2)cc1	i	i	i	-13	+
CCc1c(O)nc(SC(C)C(=O)Nc2cccc(Cl)c2)[nH]c1=O (configuration not stated)	i	i	i	-3	i
COc1cccc(S(=O)(=O)Nc2ccc(C(=O)Nc3ccc4c(c3)OCCO4)cc2)c1	/	/	/	3	/
O=C(CC1NC2CCCCC2NC1=O)Nc1ccc([N+](=O)[O-])cc1 (configuration not stated)	/	/	/	3	/
O=C(O)c1c(O)cc(OC2OC(CO)C(O)C(O)C2O)cc1/C=C/c1ccccc1 (configuration not stated)	i	i	i	6	i
CC1OC(OC2C(OC3C(O[C@H]4CC[C@@]5(C)C(CC[C@]6(C)C5CC=C5C7CC(C)(C)CC(O)[C@]7(C)CC[C@]56C)C4(C)C)OC(C(=O)O)C(O)C3O)OCC(O)C2O)C(O)C(O)C1O (some centres not stated)	i	+	i	13	+
CCOc1cc(CO)c(Br)cc1OCC(=O)O	i	i	i	-3	+
CC(C)=CCC[C@](C)(O[C@@H]1O[C@H](CO[C@@H]2O[C@@H](CO)[C@H](O)[C@H]2O)[C@@H](O)[C@H](O)[C@H]1O)[C@H]1CC[C@]2(C)C1[C@H](O)CC1[C@@]3(C)CC[C@H](O[C@@H]4O[C@H](CO)[C@@H](O)[C@H](O)[C@H]4O[C@@H]4O[C@H](CO)[C@@H](O)[C@H](O)[C@H]4O)C(C)(C)C3CC[C@]12C (some centres not stated)	i	+	i	9	+
C/C(=C\Cc1c(O)cc2oc(C)cc(=O)c2c1O)CO[C@@H]1O[C@H](CO)[C@@H](O)[C@H](O)[C@H]1O	i	i	i	0	i
COc1ccc(C(=O)CSc2nnc(-c3ccc(Cl)cc3)n2-c2ccc(OC)cc2)cc1	/	/	/	6	/
C[C@@H]1CCCCO[C@@H](CN(C)Cc2ccccc2)[C@H](C)CN([C@H](C)CO)C(=O)c2cc(NC(=O)Nc3ccc4c(c3)OCO4)ccc2O1	i	+	i	-25	i
C[C@@H]1CN([C@H](C)CO)C(=O)Cc2cc(NC(=O)Nc3cccc4ccccc34)ccc2O[C@@H]1CN(C)C(=O)Nc1cccc2ccccc12	i	+	i	-45	+
CCCn1c(NCCCO)nc2ccccc21	/	/	/	15	/
Cc1noc(C)c1NC(=O)Nc1ccc2c(c1)C(=O)N([C@@H](C)CO)C[C@@H](C)[C@@H](CN(C)C(=O)C1CCCCC1)OCCCC[C@@H](C)O2	i	i	+	1	i
COC(=O)c1ccccc1NC(=O)c1ccc(NC(=O)CSc2ccc(C)cc2)cc1	/	/	/	19	/
COc1ccc(OC)c(NC(=O)COc2ccc(C(=O)Nc3cccc(C)c3C)cc2)c1	/	/	/	7	/
O=C(Nc1sc2c(c1C(=O)NCC1CCCO1)CCCC2)c1ccc(Cl)cc1Cl (configuration not stated)	/	/	/	4	/
Cc1ccc(N(CC(=O)Nc2ccccc2-c2ccccc2)S(C)(=O)=O)cc1	i	i	i	-3	i
O=C(NCc1ccccn1)Nc1ccccc1Cl	/	/	/	143*	/
COc1cc(-c2nc3sc4c(c3c(=O)[nH]2)CCCC4)cc(Br)c1OCC(=O)O	i	+	i	-5	+
SMILES	p53 mut binder	NFkB SMM	STAT3 SMM	p53 PUMA act	c-Myc SMM
C[C@@H]1CCCCO[C@@H](CN(C)C(=O)c2ccccc2)[C@@H](C)CN([C@H](C)CO)C(=O)c2cc(NC(=O)Nc3cccc4ccccc34)ccc2O1	+	+	i	/	+
O=C(c1ccc(F)cc1)n1nc(-c2ccc(Cl)cc2)nc1NCc1ccco1	/	/	/	150*	/
Cc1cc2nc(SCc3ccccc3C#N)[nH]c2cc1C	/	/	/	68*	/
COC(=O)c1cccc(NC(=O)COc2ccc(OC)cc2)c1C	/	/	/	6	/
O=C(NCc1ccccn1)Nc1ccc(F)cc1F	i	i	i	34	i
CC(C)C[C@H](NC(=O)[C@@H](O)[C@H](N)Cc1ccccc1)C(=O)O	/	/	/	-6	/
C#C[C@]1(O)CC[C@H]2[C@@H]3CCC4=Cc5oncc5C[C@]4(C)[C@H]3CC[C@@]21C	/	i	i	/	+
Cn1c(SCC(=O)Nc2ccccc2C(F)(F)F)nnc1-c1cccc(N)c1	/	/	/	11	/
N#Cc1cc2c(nc1SCC(=O)Nc1cc(C(F)(F)F)ccc1Cl)CCCCC2	/	/	/	5	/
O=C(O)CCC(=O)Nc1ccc(Br)c(Cl)c1	i	i	i	-11	i
O=C(COc1ccccc1)Nc1ccc2oc(-c3ccccc3)nc2c1	i	i	i	69*	i
COC(=O)c1cn(CCCNC(=O)[C@H](Cc2ccccc2)NS(=O)(=O)c2ccc(C)cc2)nn1	i	i	i	/	i
O=C(Nc1c(Cl)cc(Cl)cc1C(=O)NCc1cccnc1)c1cccc([N+](=O)[O-])c1	/	/	/	10	/
C[C@@H]1CCCCO[C@H](CN(C)C(=O)Cc2ccccc2)[C@H](C)CN([C@@H](C)CO)C(=O)c2cc(NC(=O)Nc3ccc(F)cc3)ccc2O1	i	i	+	-39	i
COc1ccc(-c2nc(SCC(=O)Nc3cccc(C(F)(F)F)c3)n[nH]2)cc1	/	/	/	-9	/
Cc1ccc(-c2noc(CSc3nc(C)cc(C)n3)n2)cc1	/	/	/	63*	/
C=CCSc1n[nH]c(-c2ccc(C(F)(F)F)cc2)n1	/	/	/	111*	/
Cc1cccc(C)c1NC(=O)COc1cc(O)c2c(=O)cc(-c3ccccc3)oc2c1	i	i	i	-61	i
O=C(O)CCC(=O)Nc1ccccc1C(=O)O	i	i	i	-4	+
COC(=O)C1=C/c2ccccc2C(C2CC2)N(C)/C=C\1C(=O)OC (configuration not stated)	i	i	i	/	i

Assay outcomes (PubChem)
